This note sets out measurements from PubChem BioAssay (NCATS).

Values without a mark were called inactive. Inconclusive results are not listed. Activity calls are given as the source filed them. The call rests on the fitted dose curve; in most records, active means well fitted curve in the direction sought with a large enough effect; inconclusive means small, poorly fitted or top-dose-only effect, or another doubt; inactive means no such curve, though single readings can be large; an effect the other way counts as inactive or inconclusive.

Assay [1] concerns the target Glutathione peroxidase 1 (Homo sapiens) (UniProt P07203). The assay can be described thus: Primary qHTS Assay for Inhibitors of Recombinant Selenoprotein Glutathione Peroxidase 1 (GPX1) (AID 1845191). Further: nearly all actives have a fitted effect of over 65% in size. On activity, negative = inhibition: on the % scale 0 is the no-effect control and ±100 the full control effect. The essentials:
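GR-coupled readout: NADPH consumption tracked by fluorescence, ex 340/em 450 nm, at t=0 and after 15 min at RT. Final mix 10 nM GPX1, 1 mM GSH, 0.5 mM CHP, 0.5 mM NADPH, 100 nM GR, 0.01% BSA, following 30 min enzyme–compound preincubation.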
On the technique in general: Quantitative high-throughput screening tests each substance at several concentrations.

The target of assay [2] is Phospholipid hydroperoxide glutathione peroxidase GPX4 (Homo sapiens) (UniProt P36969). Description: Primary qHTS Assay for Inhibitors of Recombinant Selenoprotein Glutathione Peroxidase 4 (GPX4) (AID 1845192). Further: nearly all actives have a fitted effect of over 65% in size. On activity change, negative = inhibition: series mostly up to about 50 µM; on the % scale 0 is the no-effect control and ±100 the full control effect. The essentials: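 Steps: GPX4 plus compound, 30 min RT; add GR/GSH/NADPH master mix; start with cumene hydroperoxide; read 340/450 nm fluorescence at 0 and 15 min. Finals were 200 nM GPX4, 1 mM GSH, 0.5 mM CHP, 0.5 mM NADPH, 100 nM GR.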
Sequence of Phospholipid hydroperoxide glutathione peroxidase GPX4 (Homo sapiens) (P36969 whole entry, looked up): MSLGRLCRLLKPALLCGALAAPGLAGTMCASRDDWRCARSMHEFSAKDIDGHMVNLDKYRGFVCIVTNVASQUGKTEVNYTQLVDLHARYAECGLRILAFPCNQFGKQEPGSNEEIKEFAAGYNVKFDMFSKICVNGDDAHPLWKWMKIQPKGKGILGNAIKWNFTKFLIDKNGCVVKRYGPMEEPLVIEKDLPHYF

The target in assay [3] is Luciferin 4-monooxygenase (Photinus pyralis) (UniProt P08659). Description: Primary firefly luciferase (FLuc) qHTS assay for identification of artifact compounds. (AID 1845220). Further: nearly all actives have a fitted effect of over 60% in size.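 On activity change, negative = inhibition: series mostly up to about 54 µM; plate controls were DMSO vehicle for no effect and no enzyme for full effect.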 The essentials:
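D-luciferin and ATP (10 uM each, final) in Tris acetate buffer pH 7.6 were incubated with compounds for 15 min at room temperature. The reaction was started with 10 nM Photinus pyralis luciferase and luminescence read after 5 min. Percent inhibition was fitted to a 4-parameter Hill equation.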

Assay [4] in a line: Primary fluorescence-based thiol-reactive (MSTI) qHTS assay for identification of artifact compounds. (AID 1845221). Further: nearly all actives have a fitted effect of over 65% in size. Further: potency means the concentration at half of the fitted maximal effect.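 On activity change, negative = thiol reactive: series mostly up to about 54 µM; thiol-reactive compounds lower the probe fluorescence signal.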 The essentials:
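MSTI probe at 4 uM final in 2% DMSO/PBS pH 7.4; compounds, 1 h at room temperature in dark. Fluorescence Ex/Em 525/598 nm, normalised to Acetyl-MSTI and MSTI, fitted to 4-parameter Hill.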

Assay [5] deals with Nanoluciferase (engineered Oplophorus gracilirostris luciferase). The assay can be described thus: Primary Nanoluciferase (NLuc) qHTS assay for identification of artifact compounds. (AID 1845222).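 Further: series mostly up to about 54 µM; 0% = DMSO and -100% = no enzyme.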 The method, boiled down: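 Diluted conditioned medium from NLuc-expressing S16 cells treated with compounds for 15 min at room temperature, then Nano-Glo substrate added; luminescence read after 5 min. Percent inhibition versus no-enzyme and DMSO controls fitted to 4-parameter Hill equation.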

A short description of assay [6]: Primary redox qHTS assay for identification of artifact compounds. (AID 1845223).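 Further: 0% = DMSO and 100% = reference compound.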 The essentials:
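Redox-cycling detection via DTT (250 uM final) oxidation coupled to Amplex Red (25 uM)/HRP (250 mU/mL) in HBSS. 15 min preincubation plus 30 min after DTT, room temperature. Ex/Em 525/598 nm; 4-parameter Hill fit against DMSO and 10 uM DA3003.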

Sequence of Glutathione peroxidase 1 (Homo sapiens) (P07203 whole entry, looked up): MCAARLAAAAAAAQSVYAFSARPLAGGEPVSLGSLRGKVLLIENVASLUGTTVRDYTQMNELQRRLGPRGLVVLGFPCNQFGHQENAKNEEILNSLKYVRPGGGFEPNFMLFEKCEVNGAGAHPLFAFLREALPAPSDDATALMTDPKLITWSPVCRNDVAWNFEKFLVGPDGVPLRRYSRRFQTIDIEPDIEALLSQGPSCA

Turning to `Cc1ccc(C)c(S(=O)(=O)n2cnc3ccccc32)c1`, the Potency entry in assay [1], in assay [2], in assay [3], in assay [4], in assay [5] and in assay [6] was “inactive” each time.

With `CC(C)=CCC[C@](C)(O[C@@H]1O[C@H](CO[C@@H]2O[C@@H](CO)[C@H](O)[C@H]2O[C@@H]2OC[C@@H](O)[C@H](O)[C@H]2O)[C@@H](O)[C@H](O)[C@H]1O)[C@H]1CC[C@]2(C)[C@@H]1[C@H](O)CC1[C@@]3(C)CC[C@H](O[C@@H]4O[C@H](CO)[C@@H](O)[C@H](O)[C@H]4O[C@@H]4O[C@H](CO)[C@@H](O)[C@H](O)[C@H]4O)C(C)(C)C3CC[C@]12C` (stereo not given in full), the Potency entry in assay [1] and in assay [2] was “inactive” each time. Moreover, in assay [3], the activity change, negative = inhibition is 0.984% [at 11.6 µM]. In assay [4], the activity change, negative = thiol reactive is 132% [at 11.5 µM]. Also, the activity, negative = inhibition in assay [5] is 0% [at 11.6 µM]. Also, the redox activity (% of DA3003) in assay [6] is -2.65% [at 11.5 µM].

In the case of `COc1cn(-c2ccc(-n3cccn3)cc2F)nc(-c2ccnn2-c2ccccc2)c1=O`, the Potency entry in assay [1], in assay [2], in assay [3], in assay [4], in assay [5] and in assay [6] was “inactive” each time.

Turning to `CC(=C\C(C)O)/C=C(\C)C(=O)CC1CC(CC(N)=O)CC(=O)O1` (stereo not given), the Potency result in assay [1], in assay [2], in assay [3], in assay [4], in assay [5] and in assay [6] was “inactive” in each case.

Consider `CC(C)c1ccc2c(c1)C(O)CC1C(C)(C(=O)O)CCCC21C` (stereo not given), for which the Potency result in assay [1], in assay [2], in assay [3], in assay [4], in assay [5] and in assay [6] was “inactive” in each case.

Turning to `CCC(C)C(=O)O[C@H]1[C@@H](O[C@H]2O[C@H](CO)[C@@H](O)[C@H](O)[C@H]2O)O[C@H](CO)[C@@H](O)[C@@H]1O` (stereo not given in full), the Potency entry in assay [1], in assay [2], in assay [3], in assay [4], in assay [5] and in assay [6] was “inactive” each time.

For `CC(/C=C/C=C(\C)C(=O)O[C@@H]1O[C@H](CO[C@@H]2O[C@H](CO)[C@@H](O)[C@H](O)[C@H]2O)[C@@H](O)[C@H](O)[C@H]1O)=C\C=C\C=C(C)\C=C\C=C(/C)C(=O)O[C@@H]1C[C@](O)(C(=O)O)C[C@@H](O)[C@H]1OC(=O)/C=C/c1ccc(O)c(O)c1`, the Potency entry in assay [1] and in assay [2] was “inactive” throughout. In addition, the activity change, negative = inhibition in assay [3] is -0.112% [at 11.6 µM]. Further, the Potency in assay [4] is 0.45 µM (active). For the same molecule, in assay [5], the activity, negative = inhibition was -29.7% [at 11.6 µM]. Also, the redox activity (% of DA3003) in assay [6] is -7.98% [at 11.5 µM].

On to `C[C@@H](c1ccccc1)N(C(N)=NC#N)c1cccc2ncccc12`, for which the Potency result in assay [1], in assay [2], in assay [3], in assay [4], in assay [5] and in assay [6] was “inactive” each time.

Consider `O=C1NC(=O)/C(=C/c2cccc(C(F)(F)F)c2)S1`, for which the Potency result in assay [1], in assay [2], in assay [3], in assay [5] and in assay [6] was “inactive” each time. For the same molecule, the Potency in assay [4] was 1.06 µM (active).

As to `CC1OC(O[C@@H]2[C@@H](O)[C@H](OC(=O)[C@]34CCC(C)(C)C[C@H]3C3=CCC5[C@@]6(C)CC[C@H](O[C@@H]7O[C@H](C(=O)O)[C@@H](O)[C@H](O[C@@H]8OC[C@@H](O)[C@H](O)[C@H]8O)[C@H]7O[C@@H]7O[C@H](CO)[C@H](O)[C@H](O)[C@H]7O)[C@@](C)(C=O)C6CC[C@@]5(C)[C@]3(C)C[C@H]4O)O[C@H](C)[C@@H]2OC2OC(C)C(OC3OCC(O)C(O)C3O)C(O)C2O)C(O)C(O)C1O` (stereo not given in full), the Potency result in assay [1] and in assay [2] was “inactive” each time. The activity change, negative = inhibition in assay [3] was 1.64% [at 11.6 µM]. The activity change, negative = thiol reactive in assay [4] was 288% [at 11.5 µM]. Besides, in assay [5], the activity, negative = inhibition was 2.13% [at 11.6 µM]. Further, the redox activity (% of DA3003) in assay [6] is 19.3% [at 11.5 µM].

`COc1cc2c(cc1O)CC(O)(CO)C(CO)C2c1ccc(OC2OC(CO)C(O)C(O)C2O)c(OC)c1` (stereo not given): the Potency entry in assay [1], in assay [2], in assay [3], in assay [5] and in assay [6] was “inactive” in each case. In assay [4], the Potency was 10.3 µM (active).

With `Cc1nnc(-c2ccc3occ(-c4ccc(S(C)=O)cc4)c3c2)o1` (stereo not given), the Potency entry in assay [1], in assay [2], in assay [3], in assay [4], in assay [5] and in assay [6] was “inactive” throughout.

Take `COc1c2c(c(C)c3c1C(=O)OC3)OC1(C)CC(O)C34OC(O)(CCC3(C)C1C2)OC4(C)C` (stereo not given): the Potency entry in assay [1], in assay [2], in assay [3], in assay [4], in assay [5] and in assay [6] was “inactive” in each case.

Take `CC1CC2OCC3(O)CCC(O)C(C14CC(c1ccoc1)OC4=O)C23CO` (stereo not given): the Potency result in assay [1], in assay [2], in assay [3], in assay [5] and in assay [6] was “inactive” each time. Besides, the Potency in assay [4] is 3.29 µM (active).

As for `CC1(C)CC[C@]2(C(=O)O[C@@H]3O[C@H](CO)[C@@H](O)[C@H](O)[C@H]3O)CC[C@]3(C)C(=CCC4[C@@]5(C)CC[C@H](O[C@@H]6O[C@H](C(=O)O)[C@@H](O[C@@H]7O[C@H](CO)[C@@H](O)[C@H](O)[C@H]7O)[C@H](O)[C@H]6O[C@@H]6O[C@H](CO)[C@@H](O)[C@H](O)[C@H]6O)C(C)(C)C5CC[C@]43C)C2C1` (stereo not given in full), the Potency entry in assay [1] and in assay [2] was “inactive” in each case. In addition, in assay [3], the outcome is “inactive [at 11.6 µM]”. In addition, the activity change, negative = thiol reactive in assay [4] was 240% [at 11.5 µM]. Moreover, in assay [5], the activity, negative = inhibition was 0% [at 11.6 µM]. In assay [6], the redox activity (% of DA3003) is 12.6% [at 11.5 µM].

Take `COc1cc(O)cc(C)c1C(=O)OC1C(CO)OC(n2ccc(=O)[nH]c2=O)C1OC(C)=O` (stereo not given): the Potency entry in assay [1], in assay [2], in assay [3], in assay [5] and in assay [6] was “inactive” in each case. The Potency in assay [4] was 9.22 µM (active).

On to `CC1=C2C[C@@]3(C)C(CCC[C@@H]3C)C(O)C2(O)OC1=O` (stereo not given in full), for which the Potency entry in assay [1], in assay [2], in assay [3], in assay [4], in assay [5] and in assay [6] was “inactive” throughout.

In the case of `COC(=O)C1=COC(O[C@@H]2O[C@H](COC(=O)/C=C/c3ccc(O)cc3)[C@@H](O)[C@H](O)[C@H]2O)C2C(CO)=CCC12` (stereo not given in full), the Potency entry in assay [1], in assay [2], in assay [3], in assay [4], in assay [5] and in assay [6] was “inactive” each time.

In the case of `CN1CCN(C(=O)c2cc3cc(Cl)ccc3[nH]2)CC1`, the Potency entry in assay [1], in assay [2], in assay [3], in assay [4], in assay [5] and in assay [6] was “inactive” throughout.

As to `O=C(NC1CCN(CC(F)(F)F)CC1)c1ccc(-c2cccc(F)c2)nc1`, the Potency entry in assay [1], in assay [2], in assay [3], in assay [4], in assay [5] and in assay [6] was “inactive” each time.
